Test results as given in PubChem BioAssay (NCI).
The panel holds about 83,000 compounds, 20% with a hit somewhere; the sample as a whole holds those more often.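 Results are percent growth after 48 hours of single-concentration exposure. 100 means growth as in untreated cells, lower positive values show inhibition; negative values down to -100 show cell death.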 The source made the active and inactive calls. Rule for the calls: active = growth percent below 10; inactive = the rest.

Key:
Experiment in all cases: NCI-60 one-dose screen, 48 h (100 = growth as untreated, 0 = no growth, -100 = all killed)
Conditions in all cases: 10 µM unless noted
HCT-15 colon = tested on: HCT-15 colon
HT29 colon = tested on: HT29 colon
SNB-75 CNS = tested on: SNB-75 CNS
SNB-19 CNS = tested on: SNB-19 CNS
U251 CNS = tested on: U251 CNS
PC-3 prostate = tested on: PC-3 prostate
SK-MEL-5 melanoma = tested on: SK-MEL-5 melanoma
UACC-62 melanoma = tested on: UACC-62 melanoma
LOX IMVI melanoma = tested on: LOX IMVI melanoma
SK-MEL-28 melanoma = tested on: SK-MEL-28 melanoma
SK-MEL-2 melanoma = tested on: SK-MEL-2 melanoma
EKVX NSCLC = tested on: EKVX NSCLC
SN12C renal = tested on: SN12C renal
UO-31 renal = tested on: UO-31 renal
TK-10 renal = tested on: TK-10 renal
ACHN renal = tested on: ACHN renal
CAKI-1 renal = tested on: CAKI-1 renal
A498 renal = tested on: A498 renal
CCRF-CEM leukemia = tested on: CCRF-CEM leukemia
MOLT-4 leukemia = tested on: MOLT-4 leukemia

Measured: growth

C=CCn1c(-c2nc3ccc(C(=C(C#N)C#N)c4ccccc4)cc3[nH]2)cc2cc(Br)ccc21
inactive: HCT-15 colon 30.4% | HT29 colon 64.4% | SNB-75 CNS 89.3% | SNB-19 CNS 70.8% | U251 CNS 51.9% | PC-3 prostate 31.5% | SK-MEL-5 melanoma 55.9% | UACC-62 melanoma 39.5% | LOX IMVI melanoma 36.4% | SK-MEL-28 melanoma 82.9% | SK-MEL-2 melanoma 96.7% | EKVX NSCLC 42.9% | SN12C renal 69% | UO-31 renal 51.9% | TK-10 renal 94% | ACHN renal 55.6% | CAKI-1 renal 48.8% | A498 renal 87.7% | CCRF-CEM leukemia 50.5% | MOLT-4 leukemia 36.4%

CCc1nn2c(C)cc(C)nc2c1Cc1ccc(/C=C/CN2CCN(CCOCCOCCN3CCN(C/C=C/c4ccc(Cc5c(CC)nn6c(C)cc(C)nc56)cc4)CC3)CC2)cc1
active: HCT-15 colon -81.1% | HT29 colon -35.8% | U251 CNS -47% | SK-MEL-5 melanoma -97.5% | UACC-62 melanoma -86.4% | LOX IMVI melanoma -88.4% | SK-MEL-28 melanoma -88.9% | UO-31 renal -95.9% | ACHN renal 1.5% | CAKI-1 renal -16.2% | CCRF-CEM leukemia -10.2% | MOLT-4 leukemia -17.6%
inactive: SNB-75 CNS 99% | SNB-19 CNS 17.7% | PC-3 prostate 24.8% | SK-MEL-2 melanoma 79.4% | EKVX NSCLC 46.6% | SN12C renal 31.4% | TK-10 renal 103% | A498 renal 69.7%

COC(=O)C(Cc1ccccc1)Nc1nc(NC(Cc2ccccc2)C(=O)OC)nc(N2CCOCC2)n1 (stereo not given)
inactive: HCT-15 colon 106% | HT29 colon 101% | SNB-75 CNS 90.5% | SNB-19 CNS 104% | U251 CNS 105% | PC-3 prostate 103% | SK-MEL-5 melanoma 98.7% | UACC-62 melanoma 90.2% | LOX IMVI melanoma 105% | SK-MEL-28 melanoma 109% | SK-MEL-2 melanoma 111% | EKVX NSCLC 105% | SN12C renal 104% | UO-31 renal 81.2% | TK-10 renal 103% | ACHN renal 109% | CAKI-1 renal 86.8% | A498 renal 107% | CCRF-CEM leukemia 105% | MOLT-4 leukemia 101%

O=C(CN1CCN(c2cc(=O)n(-c3ccccc3)c3ccccc23)CC1)Nc1nc(-c2ccc(Cl)cc2)cs1
inactive: HCT-15 colon 39.7% | HT29 colon 63.8% | SNB-75 CNS 67.5% | SNB-19 CNS 64% | U251 CNS 63.8% | PC-3 prostate 35% | UACC-62 melanoma 61.5% | LOX IMVI melanoma 58.4% | SK-MEL-28 melanoma 69.2% | SK-MEL-2 melanoma 75.6% | EKVX NSCLC 42.7% | SN12C renal 74.1% | UO-31 renal 29.5% | TK-10 renal 62.4% | ACHN renal 55.1% | CAKI-1 renal 49.6% | A498 renal 40.7% | CCRF-CEM leukemia 50.7% | MOLT-4 leukemia 29%
active: SK-MEL-5 melanoma 5.1%

COc1cc(-c2ccc3ncnc(NCc4ccccc4)c3c2)cnc1OC
inactive: HCT-15 colon 68.2% | HT29 colon 64.5% | SNB-19 CNS 74.4% | U251 CNS 81.7% | PC-3 prostate 31.7% | SK-MEL-5 melanoma 70.8% | UACC-62 melanoma 47.1% | LOX IMVI melanoma 41.2% | SK-MEL-28 melanoma 63.2% | SK-MEL-2 melanoma 76.5% | SN12C renal 27.2% | UO-31 renal 17.7% | ACHN renal 19.9% | CCRF-CEM leukemia 54.8% | MOLT-4 leukemia 32.1%
active: SNB-75 CNS -17.8% | EKVX NSCLC 6.53% | TK-10 renal -11.7% | CAKI-1 renal 6.95% | A498 renal -48.8%

COc1ccc([C@H]2[C@H](O)C(=O)N2c2cc(OC)c(OC)c(OC)c2)cc1F
inactive: SNB-75 CNS 19% | SNB-19 CNS 27.7% | PC-3 prostate 19.8% | UACC-62 melanoma 33.3% | SK-MEL-28 melanoma 63% | EKVX NSCLC 44.7% | SN12C renal 27.3% | UO-31 renal 34.2% | TK-10 renal 86.2% | ACHN renal 24.6% | CAKI-1 renal 29.6% | CCRF-CEM leukemia 17.9% | MOLT-4 leukemia 15.2%
active: HCT-15 colon 7.86% | HT29 colon -26% | U251 CNS 7.47% | SK-MEL-5 melanoma -30.9% | LOX IMVI melanoma -6.07% | SK-MEL-2 melanoma -43.3% | A498 renal -26.1%

Cc1nn(-c2ccccc2)c2ncnc(N/N=C/c3ccccc3)c12
inactive: HCT-15 colon 85.4% | HT29 colon 89.1% | SNB-75 CNS 82.9% | SNB-19 CNS 84.4% | U251 CNS 85% | PC-3 prostate 85.2% | SK-MEL-5 melanoma 92.2% | UACC-62 melanoma 90.6% | LOX IMVI melanoma 105% | SK-MEL-28 melanoma 98.4% | SK-MEL-2 melanoma 104% | EKVX NSCLC 89.6% | SN12C renal 81% | UO-31 renal 75.3% | TK-10 renal 113% | ACHN renal 85.8% | CAKI-1 renal 102% | A498 renal 74.1% | CCRF-CEM leukemia 88.3% | MOLT-4 leukemia 87.1%
